PubChem BioAssay (Tox21)
Results filed as inconclusive are left out. The source made the active and inactive calls. Calls follow the shape of the dose curve; as a rule, active = well fitted cell-killing curve with a large enough effect in the repeat runs; inconclusive = weak or mixed curves, or effect the other way; inactive = flat fitted curve, though single readings scatter.

Experiment: qHTS assay to identify small molecule agonists of the androgen receptor (AR) signaling pathway in the presence of an antagonist - cell viability counter screen (AID 1259379); also: nearly all actives have a fitted effect of over 25% in size
Conditions: MDA-kb2 viability, CellTiter-Fluor, 16 h; series mostly up to 92.4 µM; activity change, negative = cytotoxicity: at the top concentration
From the text: National Center for Advancing Translational Sciences [NCATS]
NIH Chemical Genomics Center [NCGC]
U.S. Environmental Protection Agency [EPA]
National Institutes of Environmental Health Sciences [NIEHS]
National Toxicology Program [NTP]
U.S. Food and Drug Administration [FDA]
Androgen receptor (AR) is an important member of nuclear receptor family. Its signaling plays a critical role in AR-dependent prostate cancer and other androgen related diseases. Considerable attention has been given in the past decades to develop methods to study and screen for the environmental chemicals that have the potential to interfere with metabolic homeostasis, reproduction, developmental and behavioral functions. Therefore AR binding assay for screening against androgen agonists and antagonists can be used to identify potential endocrine disruptors.
MDA-kb2 cells (from ATCC, deposited by Wilson et al.) are human breast carcinoma cells that were stably transfected with a luciferase reporter gene under control of the MMTV promoter that contains response elements for both androgen receptor (AR) and glucocorticoid receptor (GR). This particular screening for measuring luciferase reporter gene activity using MDA-kb2 cells against Tox21 10K library compounds is a confirmation study on agonist mode screening in the presence of AR-antagonist compound (Nilutamide) at 3.0uM final concentration. The cytotoxicity of the compounds was tested in parallel by measuring the cell viability using CellTiter-Fluor assay system (Promega, Madison, WI) in the same wells.
Tox21 Assay Protocol Summary:
MDA-kb2 cells (cells cultured without CO2) were dispensed at 3,000 cells/well in 4uL of culture medium into white wall/solid-bottom 1536-well plates (Corning Life Sciences, Corning, NY) using a Multidrop Combi (Thermo Fisher Scientific Inc., Waltham, MA) dispenser. The assay plates were incubated at 37C and 0% CO2 for 5hr. One uL of 3.0uM (final concentration) Nilutamide or assay buffer was added using two separate tips of Flying Reagent Dispenser (FRD, Aurora Discovery, San Diego, CA). Then 23nL of compounds dissolved in DMSO at 15 concentrations and positive controls were transferred to the assay plates using a Pintool station (Wako, San Diego, CA). The assay plates were incubated at 37C and 0% CO2 for 16 hr. After 15hr incubation at 37C, 1uL/well CellTiter-Fluor reagent (Promega Corporation) was added to each well of the assay plates using FRD. After 1hr incubation at 37C and 0% CO2, the fluorescence signal was measured using a ViewLux plate reader (PerkinElmer, Shelton, CT).
% is scaled to controls: 0 for no effect and ±100 for the full control effect; potency is read from the fitted curve at half-maximal effect.

Row | Compound | Potency | activity change, negative = cytotoxicity
1 | CC(C)(C)c1cc(O)c(C(C)(C)C)cc1O | 54.5 µM (active) | 
2 | N#CCCNCCC#N |  | -1.7% (inactive)
3 | CCN(CC)C(C)=O |  | -2.41% (inactive)
4 | CCCCOc1cc(C(=O)OCCN(CC)CC)ccc1N |  | -1.24% [at 42.5 µM] (inactive)
5 | C=C(C)C(=O)OC(C)C |  | 0.361% (inactive)
6 | CC(=O)SCc1ccco1 |  | 1.38% (inactive)
7 | CCCCc1cc2ccccc2c(OCCN(C)C)n1 |  | -8.47% [at 42.5 µM] (inactive)
8 | CC(C)c1ccccc1C(C)C |  | -0.0117% (inactive)
9 | CCCCCOC(=O)c1ccc(O)cc1 |  | -3.28% (inactive)
10 | CCOC(=O)CC(C)C |  | -2.14% (inactive)
11 | O=C(O)Cc1sc(-c2ccccc2)nc1-c1ccc(Cl)cc1 |  | -1.96% [at 42.5 µM] (inactive)
12 | Cc1ccc(C(N)=O)cc1N |  | 3.86% (inactive)
13 | CC(C)(C)c1ccc(OCC2CO2)cc1 (stereo not given) |  | 1.31% (inactive)
14 | Cc1ccc(C)o1 |  | 3.12% (inactive)
15 | Nc1nc(N)c(-c2ccccc2)s1 |  | 1.21% [at 42.5 µM] (inactive)
16 | CC(=O)[C@@]1(O)CC[C@H]2[C@@H]3C[C@H](C)C4=CC(=O)CC[C@]4(C)[C@H]3CC[C@@]21C |  | 0.0599% [at 42.5 µM] (inactive)
17 | CCCCCCCCCCCCCCCC(=O)OC/C=C(C)/C=C/C=C(C)/C=C/C1=C(C)CCCC1(C)C |  | -0.236% (inactive)
18 | NCCCN(CCO)CCO |  | -1.91% (inactive)
19 | CCC(C)N(C)C(=O)c1cc2ccccc2c(-c2ccccc2Cl)n1 (stereo not given) |  | -5.84% [at 42.5 µM] (inactive)
20 | O=C1[C@H](CC[C@H](O)c2ccc(F)cc2)[C@@H](c2ccc(O)cc2)N1c1ccc(F)cc1 |  | -14.8% [at 42.5 µM] (inactive)

Row | Compound | Potency | activity change, negative = cytotoxicity
21 | CCCCCCCCCCCCC(=O)O |  | 1.92% (inactive)
22 | COC(=O)CSc1cc(N=c2sc(=O)n3n2CCCC3)c(F)cc1Cl |  | 0.487% (inactive)
23 | O=C(/C=C/c1ccc(O)c(O)c1)O[C@@H]1C[C@](O)(C(=O)O)C[C@@H](O)[C@H]1O |  | -2.79% (inactive)
24 | CCCCCCCCCCCCCCCBr |  | -0.538% [at 42.5 µM] (inactive)
25 | CC1CCc2cc(F)cc3c(=O)c(C(=O)O)cn1c23 (stereo not given) |  | 1% [at 42.5 µM] (inactive)
26 | Cn1sccc1=O | inactive | 
27 | Cn1c(=O)c2c(ncn2CC(O)CO)n(C)c1=O (stereo not given) |  | 3.25% [at 42.5 µM] (inactive)
28 | COc1cc(C(C)(C)C)c(O)c(C(C)(C)C)c1 |  | 0.71% (inactive)
29 | CCCCCCCCCCCCCCC1CO1 (stereo not given) |  | 0.789% (inactive)
30 | CCCCCCCCC(CO)CCCCCC (stereo not given) |  | 2.03% (inactive)
31 | COC(Cc1ccccc1)OC |  | 0.452% (inactive)
32 | C#CCOC(=O)[C@@H](C)Oc1ccc(Oc2ncc(Cl)cc2F)cc1 |  | -0.285% (inactive)
33 | Cl/C(=C\n1cncn1)c1ccc(Cl)cc1Cl |  | 1.5% [at 42.5 µM] (inactive)
34 | CC(=O)N(CC(=O)N(C)C)c1ccccc1 |  | -1.53% [at 42.5 µM] (inactive)
35 | CCC(=O)OC(C)(C)C1CC=C(C)CC1 (stereo not given) |  | -1.09% (inactive)
36 | N#Cc1cc2ccccc2c2ccccc12 |  | 0.68% (inactive)
37 | CC(C)(Oc1ccc(Cl)cc1)C(=O)OCCCOC(=O)C(C)(C)Oc1ccc(Cl)cc1 |  | 0.645% [at 42.5 µM] (inactive)
38 | CCCCC(CC)COCCCN (stereo not given) |  | -6.82% (inactive)
39 | Oc1ccc(Sc2ccc(O)cc2)cc1 |  | -1.33% (inactive)
40 | Cc1cccc(C(C)(C)C)c1O |  | -1.2% (inactive)
